In a collection of fitness landscapes (doi:10.1126/science.1257360):
In all, about 140,000 sequences were measured (“enrichment ratio after two sorts for PhoP signalling”: median about 0, highest 2% from about 11 on). The list comes from a sample in which the highest values are over-represented; it also holds similar and randomly drawn sequences.

B1: PhoQ; a variant is named by its letters at X, in order, P23837 (parent)
chain: MKKLLRLFFPLSLRVRFLLATAAVVLVLSLAYGMVALIGYSVSFDKTTFRLLRGESNLFYTLAKWENNKLHVELPENIDKQSPTMTLIYDENGQLLWAQRDVPWLMKMIQPDWLKSNGFHEIEADVNDTSLLLSGDHSIQQQLQEVREDDDDAEMTHSVAVNVYPATSRMPKLTIVVVDTIPVELKSSYMVWSWFIYVLSANLLLVIPLLWVAAWWSLRPIEALAKEVRELEEHNRELLNPATTRELTSLVRNLNRLLKSERERYDKYRTTLTDLTHSLKTPLXXLQXXLRSLRSEKMSVSDAEPVMLEQISRISQQIGYYLHRASMRGGTLLSRELHPVAPLLDNLTSALNKVYQRKGVNISLDISPEISFVGEQNDFVEVMGNVLDNACKYCLEFVEISARQTDEHLYIVVEDDGPGIPLSKREVIFDRGQRVDTLRPGQGVGLAVAREITEQYEGKIVAGESMLGGARMEVIFGRQHSAPKDE

Variants of: B1
Assay: enrichment ratio after two sorts for PhoP signalling (ratio (wild type AVST 3.29)); higher = more functional
Conditions: with PhoP (E. coli)

Variant	enrichment ratio
GTYD	≤ 0.25
SAKT	≤ 0.25
FGAP	≤ 0.25
FCVG	≤ 0.25
RGTF	≤ 0.25
VHSV	≤ 0.25
RISV	≤ 0.25
ADSV	4.14
WISV	≤ 0.25
TISV	12.8
AISV	15.9
IHWP	≤ 0.25
WMPW	≤ 0.25
DDPW	≤ 0.25
WIPR	≤ 0.25
GRSL	≤ 0.25
HCMH	≤ 0.25
TCMA	15.5
TCMI	15
KCMH	≤ 0.25
TCWV	2.38
TCMV	14.6
TCMS	10.9
TCMD	≤ 0.25

Variant	enrichment ratio
TCIV	≤ 0.25
TCMH	15.1
KCMA	≤ 0.25
FCMA	5.8
FRCS	≤ 0.25
HLCG	≤ 0.25
TQVV	4.23
LDFE	≤ 0.25
SIYM	0.397
FWIR	≤ 0.25
LPTL	≤ 0.25
AFEF	≤ 0.25
SVVF	≤ 0.25
FPHE	≤ 0.25
KCTG	≤ 0.25
KCNV	≤ 0.25
VCTG	0.404
KSNV	≤ 0.25
TCTG	20
TCMG	11.4
TYMF	≤ 0.25
TCVG	≤ 0.25
TCMF	26.2
TCIG	≤ 0.25

Variant	enrichment ratio
TCNV	16.2
FCMF	0.805
IPQW	≤ 0.25
TEEP	≤ 0.25
KVAI	≤ 0.25
VSKE	≤ 0.25
LVPE	≤ 0.25
KFTM	≤ 0.25
VECA	3.45
FAFY	≤ 0.25
SNSG	10.7
GRCQ	≤ 0.25
DDFY	≤ 0.25
TGSW	≤ 0.25
RFSN	0.949
TCHP	≤ 0.25
TCWG	≤ 0.25
TCFK	≤ 0.25
TCGG	21.5
TCVC	≤ 0.25
TCHQ	23.4
WFIY	≤ 0.25
HKKD	≤ 0.25
VKAH	≤ 0.25

Variant	enrichment ratio
AFQW	≤ 0.25
SKAM	28
SKRC	≤ 0.25
SKRM	≤ 0.25
SKPM	≤ 0.25
SKFC	≤ 0.25
SKSM	14
SKGM	≤ 0.25
HKSM	≤ 0.25
SKIC	30.5
SKSF	≤ 0.25
SKSK	≤ 0.25
SKIM	20.9
AFGE	≤ 0.25
KDQH	≤ 0.25
EESA	≤ 0.25
NRWG	≤ 0.25
FGTG	≤ 0.25
MKMF	≤ 0.25
TNYM	1.85
AIGW	11.4
AGGW	0.253
ANHW	≤ 0.25
VHGW	≤ 0.25

Variant	enrichment ratio
ANGW	11.4
NVGW	≤ 0.25
AHGW	≤ 0.25
AVGD	≤ 0.25
AVGW	12.2
RGVW	≤ 0.25
GKNA	≤ 0.25
CIQI	≤ 0.25
VWKV	≤ 0.25
QAIG	≤ 0.25
WRVK	≤ 0.25
MGTG	≤ 0.25
MGWG	0.67
MGMG	42.5
MGME	13
MGMY	≤ 0.25
MGMW	≤ 0.25
LMNI	≤ 0.25
TSSL	13.7
SDSL	0.277
VRSL	≤ 0.25
ASSL	11.7
SSSL	12.5
FSSL	≤ 0.25

Variant	enrichment ratio
KSSL	≤ 0.25
QSSL	9.11
NSSL	≤ 0.25
SYTR	≤ 0.25
VVCY	≤ 0.25
GKAF	≤ 0.25
SLVR	0.339
SEGG	9.05
SEVI	12.2
SEVA	10.3
SEFA	1.84
SLVI	2.14
SEVC	9.44
SEVR	12.1
SEVG	25.6
SCVR	1.05
SEFG	15.8
SEFE	4.76
RKKT	≤ 0.25
SLWN	≤ 0.25
RRRI	≤ 0.25
PERI	≤ 0.25
FFGE	≤ 0.25
YKRH	≤ 0.25

Variant	enrichment ratio
VSRE	≤ 0.25
VRMG	≤ 0.25
HGFC	≤ 0.25
SEWG	17.3
SEMS	14.3
SEVS	20.4
SEMD	1.79
SEMK	7.11
SLVS	1.29
SEMQ	8.89
SEMN	4.75
SCVS	3.13
SEMI	17.1
SPWG	≤ 0.25
SQWG	≤ 0.25
HDQV	≤ 0.25
HCLM	≤ 0.25
NDAA	≤ 0.25
NRLG	≤ 0.25
NMCH	≤ 0.25
HTPK	≤ 0.25
PDYQ	≤ 0.25
ANWA	≤ 0.25
HDKT	≤ 0.25

Variant	enrichment ratio
SAHC	≤ 0.25
SEVK	12.3
SEMG	21.5
SEGS	4.52
SLVK	1.38
SEEG	2.48
SEKK	≤ 0.25
EACH	2.01
FYVQ	≤ 0.25
GYNI	≤ 0.25
LYDQ	≤ 0.25
FGLT	9.94
FGLV	11.7
FPLV	≤ 0.25
FGLA	12.2
QGLV	7.45
FGLS	8.38
HKVW	≤ 0.25
VDRE	≤ 0.25
EAAG	≤ 0.25
CSSY	17.5
KSSY	≤ 0.25
NSSY	≤ 0.25
FSSY	0.259

Variant	enrichment ratio
CVSY	≤ 0.25
TSSY	14.6
KMIV	≤ 0.25
IVGD	≤ 0.25
TDFN	≤ 0.25
SLSM	8.94
CLSF	10.1
PLSM	≤ 0.25
ADSM	≤ 0.25
TLSM	25.5
LNSM	0.463
AKSM	15.5
MNSM	9.22
AHSM	4.11
CLSM	22.7
VLSM	0.436
TNSM	23.5
IDFI	≤ 0.25
NPDM	≤ 0.25
PIRV	≤ 0.25
EGSN	≤ 0.25
PKCK	≤ 0.25
RLKF	≤ 0.25
AIND	≤ 0.25

Variant	enrichment ratio
GVLN	10.1
AMSM	15.1
KKSM	≤ 0.25
KMSM	≤ 0.25
ALSM	17
AVSF	9.87
NMSM	≤ 0.25
ARSM	4.49
AQSM	10.4
AVSM	11.3
WISM	≤ 0.25
AISM	15.9
DRSF	≤ 0.25
HYGV	≤ 0.25
IFME	≤ 0.25
FRHK	≤ 0.25
PAGH	≤ 0.25
QFCS	≤ 0.25
SPYV	≤ 0.25
WPGT	≤ 0.25
YLNI	≤ 0.25
ANSF	5.47
RISM	≤ 0.25
ALSF	12.1

Variant	enrichment ratio
NISM	0.899
ALHF	≤ 0.25
PLSF	≤ 0.25
ANSM	16.6
TISM	27.4
EYYP	≤ 0.25
PMHD	≤ 0.25
APSK	≤ 0.25
YWYS	≤ 0.25
KTMK	≤ 0.25
RNCC	≤ 0.25
KASQ	≤ 0.25
QASK	≤ 0.25
KSSQ	≤ 0.25
QASQ	23.3
QPSQ	≤ 0.25
TPSQ	≤ 0.25
FSSQ	≤ 0.25
QSSQ	11.3
TSSQ	11.8
LWCS	≤ 0.25
KPGV	≤ 0.25
FAWD	≤ 0.25
LEFH	≤ 0.25

Variant	enrichment ratio
ELWP	≤ 0.25
MRDF	≤ 0.25
TCQR	4.53
MQCC	11.8
MQCI	1.41
MICH	2.87
MILH	0.967
MICC	29.6
MQTH	≤ 0.25
IQVR	≤ 0.25
NDHA	≤ 0.25
MDME	≤ 0.25
RVHQ	≤ 0.25
NHNI	≤ 0.25
YHNL	≤ 0.25
THNI	14.1
THNL	12.7
NHNL	≤ 0.25
SHNI	8.22
YPKW	≤ 0.25
AGAF	3.66
TPRL	≤ 0.25
AGFP	≤ 0.25
AHGI	≤ 0.25

Variant	enrichment ratio
ANHA	≤ 0.25
GHGI	≤ 0.25
AIGI	11.8
MTGI	11.7
ANGI	22.1
VHGI	≤ 0.25
YTGI	≤ 0.25
GNGI	≤ 0.25
MTGD	≤ 0.25
AGGI	12.9
IIYR	≤ 0.25
DKAR	≤ 0.25
LMEW	≤ 0.25
VFIY	≤ 0.25
MMGI	≤ 0.25
ATGI	13.1
TSGI	12.8
KSGI	≤ 0.25
KCGI	≤ 0.25
TMGI	20.6
ATGS	5.38
TTGI	9.44
TMFP	≤ 0.25
